The results in this text go back to PubChem BioAssay.

A short description of this assay: RPMI8226 myeloma cell viability, profiling panel, resazurin fluorescence, basal, 24 h, PK04 Diversity Set (AID 1180).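 Note: RPMI8826 multiple myeloma cell line at 5000 cells per well; test concentration not given here.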 The note with it: higher = more signal.
For the compound `O=C(O)[C@@H]1[C@@H]2C(=O)N(c3ccccc3)C(=O)[C@@H]2C[C@@H]1Sc1ccccc1`, the z-score was -1.09.

The compound `CCOC(=O)C1=CC[C@@H](c2ccccc2F)N(S(=O)(=O)c2ccc(C)cc2)[C@H]1c1ccccc1` registered a z-score of -0.781.

As to `C=CCN1Cc2ccccc2[C@@H]2OC(c3ccc(OCCCO)cc3)=N[C@]2(CC=C)C1=O`, the z-score is -0.747.

As for `O=C(NCCN1CCOCC1)[C@@H]1c2ccccc2C(=O)N(C2Cc3ccccc3C2)[C@H]1c1ccc(CO)cc1`, the z-score came to 0.142.

On to `C=CCC(OC(C)=O)[C@@H]1[C@@H](N(Cc2cccc3ccccc23)C(=O)Cc2ccc(OC)cc2)c2cc(OCCCO)ccc2N1C(=O)c1ccc(-c2ccccc2)cc1` (some centres not stated), for which the z-score was 0.0598.

In turn, `CC(C)[Si](C#CCCCC#N)(O[C@H](c1ccccc1)c1cn(Cc2ccccc2)nn1)C(C)C` showed a z-score of 0.424.

`NCCCCCCNC(=O)[C@@H]1C[C@@H]2C(=O)N[C@@H](CCCCN)C(=O)N2[C@@H]1c1ccc(O)cc1` had a z-score of -0.354.

With `CCN(CC)c1ccc(N2CC=CC34O[C@@H]5/C=C\CCCOC(=O)C5[C@H]3C(=O)N(C(C)CO)[C@@H]4C2=O)cc1` (some centres not stated), the z-score is 0.778.

`CC(C)N1C(=O)C[C@@](C(=O)O)(c2ccc([N+](=O)[O-])cc2)[C@H]1c1ccc(CO)cc1` came in with a z-score of 0.191.

Turning to `CN(C)C(=O)[C@@]1(Cc2ccccc2)N=C(c2ccc(OCCCO)cc2)O[C@H]1c1ccccc1`, the z-score came out at 1.16.

With `Cc1ccc(S[C@]2(C(=O)NC(C)C)CC(=O)N(Cc3cc(C(F)(F)F)cc(C(F)(F)F)c3)[C@@H]2c2ccc(CO)cc2)cc1`, the z-score amounted to 0.483.

In turn, `COCC(=C=CC[C@H](O)c1ccc(CO)o1)CCO` yielded a z-score of 0.036.
